Screening results from PubChem BioAssay.
BAP1 inh – blocks human BAP1 ubiquitin-AMC hydrolysis. Q92560. recombinant BAP1, Ub-AMC hydrolysis fluorescence kinetic; stronger effect = lower value. calls only at 20 µM. 72,000 tested, 0.48% active. AID 436;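 active = activity remaining at or below 50% of control, provided the compound also passes the data quality filters; inactive = the rest, including low values that fail the filters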;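 also: 100% = DMSO wells rate and 0% = substrate alone blank rate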
sEH inhibitor – inhibitors of human soluble epoxide hydrolase. P34913. inhibition, % at 2 µM. 91,000 tested, 0.34% active. recombinant human sEH enzymatic activity assay; in the data active = inhibition above about 80%
Target sequence (P34913 whole entry, looked up): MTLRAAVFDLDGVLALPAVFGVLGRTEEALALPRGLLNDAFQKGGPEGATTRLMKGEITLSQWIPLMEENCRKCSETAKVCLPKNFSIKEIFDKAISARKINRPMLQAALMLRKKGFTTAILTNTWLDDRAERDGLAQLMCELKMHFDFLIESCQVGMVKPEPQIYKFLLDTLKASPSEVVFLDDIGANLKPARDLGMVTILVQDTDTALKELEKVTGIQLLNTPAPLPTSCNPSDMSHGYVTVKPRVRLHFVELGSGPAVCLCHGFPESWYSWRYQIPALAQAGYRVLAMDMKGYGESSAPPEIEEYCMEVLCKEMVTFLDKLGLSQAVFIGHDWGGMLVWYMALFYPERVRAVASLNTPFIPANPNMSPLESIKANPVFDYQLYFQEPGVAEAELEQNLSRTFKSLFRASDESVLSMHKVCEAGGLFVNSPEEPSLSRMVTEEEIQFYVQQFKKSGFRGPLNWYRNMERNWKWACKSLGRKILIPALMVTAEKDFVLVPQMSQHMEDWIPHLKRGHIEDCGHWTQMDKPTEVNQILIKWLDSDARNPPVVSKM
Calb biofilm kill – kills Candida albicans biofilms. C. albicans biofilm + clotrimazole, Alamar Blue. inhibition, % at 6 µM. 85,000 tested, 0.14% active;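 active = inhibition above 20%; inactive = inhibition below 20%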;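 also: preformed 24 hr biofilms exposed to compound for 48 hr; 0% = biofilm without compound and 100% = blank killed by clotrimazole plus chlorhexidine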
sEH act – soluble epoxide hydrolase (human) activation; purified human sEH enzymatic activity, activator screen; activation, % at 2 µM; P34913; 91,000 tested, 0.04% active; in the data active = activation above about 37%
LYP inh 2 – inhibitors of human LYP (PTPN22) phosphatase. Q9Y2R2. recombinant LYP catalytic domain, DiFMUP fluorescence. inhibition, % at 2 µM. 96,000 tested, 0.21% active. AID 640;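 active = inhibition at 2 µM at or above a set limit, the screen mean plus 3 SD, cut at about 24% in these data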;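 also: 0% = DMSO with enzyme and 100% = enzyme fully blocked by orthovanadate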
PTPN22 act – LYP (human) phosphatase activation; Q9Y2R2; recombinant LYP, DiFMUP fluorescence; 0 = plate median, 100 = signal doubled; activation, % at 2 µM; 96,000 tested, 0.11% active; AID 697;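 active = activation at 2 µM above a set limit, the mean plus 5 SD, cut at about 37% in these data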
PTPN22 act conf – LYP (PTPN22) phosphatase activation confirmation; shares compounds with PTPN22 act; Recombinant LYP, DIFMUP fluorescence; zero set by plate's median compound well; activation, % at 2 µM; 100 tested, under 10 active; AID 1031; call rule not given here
An asterisk follows results filed as active; i = inactive; / = no result shown. An excerpt weighted towards active compounds, which were near 0.79% of everything screened.

SMILES | BAP1 inh | sEH inhibitor | Calb biofilm kill | sEH act | LYP inh 2 | PTPN22 act | PTPN22 act conf
Cc1nc2cc(NC(=O)c3ccc([N+](=O)[O-])cc3)ccc2n1-c1ccccc1 | i | / | / | / | / | / | /
COC(=O)C1=C(CSc2nncn2C)NC(=O)NC1c1ccc(F)cc1 (stereo not drawn) | / | -6 | 7 | 8 | -46 | 50* | 6
O=C(CCn1c(=O)[nH]c2ccsc2c1=O)N1CCN(Cc2ccc3c(c2)OCO3)CC1 | / | -4 | 8 | 5 | -40 | 45* | -2
Cc1ccc(NC(=O)COc2ccc(/C=N/NC(=O)CSCc3ccccc3)cc2)cc1 | / | 33 | / | -31 | 18 | -15 | /
CCCCCn1c(SCCc2ccccc2)nc2c1c(=O)[nH]c(=O)n2C | i | 5 | 3 | -4 | -6 | 10 | /
CCOc1ccc(CN2CCNC(=O)C2CC(=O)OC)cc1 (stereo not drawn) | i | -14 | -3 | 13 | -38 | 37* | -5
CC1=Nn2c(nnc2-c2cc(-c3ccccc3)n[nH]2)SC1 | i | -3 | / | 6 | 3 | 0 | /
CC(C)(C)n1nc2c(c1NC(=O)Cc1ccccc1)CSC2 | i | / | / | / | / | / | /
COC(=O)c1ccc2c(c1O)C(=O)c1ccccc1C2=O | / | -26 | / | 27 | -48 | 46* | 3
Cc1scc(C(=O)N/N=C/c2ccco2)c1C | / | 27 | -3 | -29 | 11 | -14 | /
O=C(CCNS(=O)(=O)c1cccs1)Nc1ccccc1F | i | 2 | / | 1 | -38 | 42* | -4
COc1cccc(CN2CCN(Cc3ccc([N+](=O)[O-])cc3)CC2)c1 | i | / | / | / | / | / | /
COC(=O)c1sccc1NC(=O)c1ccc(C)s1 | / | 4 | -1 | -2 | -50 | 43* | 2
O=C(NC(=S)NCc1ccccc1)C1CCCCC1 | / | -8 | / | 11 | -35 | 39* | 4
Cc1ccc2c(c1)sc(=NC(=O)c1ccc(S(=O)(=O)N3CCc4ccccc43)cc1)n2C | i | / | / | / | / | / | /
OCCCCCN=c1cc(-c2ccccc2)oc2ccc(Cl)cc12 | / | -4 | 6 | 6 | -38 | 40* | -4
COc1ccc(NC(=O)CSc2nc(C)c3c(c2C#N)CCCC3)cc1 | / | 17 | -1 | -14 | -44 | 47* | 3
CCOC(=O)C1=C(CC)NC2=C(C(=O)CC(C)(C)C2)C1c1ccccc1F (stereo not drawn) | i | / | / | / | / | / | /
